Screening results (PubChem BioAssay)
In the library only some 5.2% were active in any assay of this set; here they are far more common.
NadD block: NadD (S. aureus) enzyme inhibition; purified NadD enzyme, colorimetric absorbance read-out; inhibition, % at 20 µM; actives 0.78% (n = 360,000); AID 602399; in the data active = inhibition above about 26%
NR3A LBD binder: NR3A (human) ligand-binding domain modulation | NR3A LBD differential scanning fluorimetry, Tm shift; 0% = protein alone, 100% = glycine-bound protein | Tm shift relative to glycine control, % at 25 µM | actives 2.5% (n = 340,000);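 active = melting temperature shift of at least 10% of the positive control shift, at one fixed dose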
SMARCA2 activ: activators of SMARCA2 function; MG213 cells, MMTV-luciferase reporter, dexamethasone, overnight; actives 1% (n = 370,000); activation, % at 9.1 µM; in the data active = activation above about 7.8%;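 also: 0% = vehicle wells and 100% = reference activator wells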
esBAF inh: blocks esBAF chromatin remodeling in mouse ES cells; actives 2% (n = 350,000); Bmi1-luciferase knock-in reporter, 24 h; 100% = twice the neutral-well signal; reporter increase, % at 12.5 µM; in the data active = activation above about 40%;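 also: 0% = median of the plate's neutral control wells and 100% = double that signal; a rise in the Bmi1 reporter signal indicates esBAF inhibition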
Vif inh: HIV Vif inhibition; HEK293T cells, Vif self-association by quenched fluorescence, imaging, 24 h; inhibition, % at 7.49 µM; actives 0.35% (n = 340,000); AID 602346; in the data active = inhibition above about 50%, passing the limit was not always enough
SKN-1 inh: C. elegans SKN-1 inhibition | AID 624304 | C. elegans VP596 Pgst-4::GFP/RFP ratio, acrylamide-induced, 24 h | actives 0.49% (n = 360,000) | inhibition, % at 21.8 µM;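 active = interference check ratio from 0.5 to 1.5 plus GFP to RFP signal ratio inhibition reaching or exceeding a fixed threshold, cut at about 30% in these data, passing the limit was not always enough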
Active calls of the source: *; . = no result given.

SMILES	NadD block	NR3A LBD binder	SMARCA2 activ	esBAF inh	Vif inh	SKN-1 inh
Oc1ccc(-c2cn3c(n2)SCC3)cc1	-2	37*	2	2	1	-8
C[C@@H]1CCCCO[C@H](CN(C)C(=O)Nc2ccccc2)[C@H](C)CN([C@@H](C)CO)C(=O)c2cc(NC(=O)Nc3cccc4ccccc34)ccc2O1	.	.	.	1	.	.
Cc1cccc(NC(=S)NNC(=O)c2sccc2C)c1	0	-15	3	42*	.	-2
NS(=O)(=O)c1ccc(NC(=O)COC(=O)C2CCCCC2)cc1	4	0	1	.	4	-7
CN(CC(=O)Nc1cccc(F)c1)C(=O)C1CCN(C(=O)c2ccc(Cl)cc2)CC1	4	-1	-1	1	-5	-7
C[C@@H]1CN([C@@H](C)CO)C(=O)c2cc(NC(=O)Nc3ccc4c(c3)OCO4)ccc2O[C@@H](C)CCCCO[C@H]1CN(C)C	.	.	.	-2	.	.
CCN(CC)C(=O)c1cc2c(=O)n3ccccc3nc2s1	2	-1	3	42*	-3	3
COc1ccc2[nH]c(=O)c(CNc3cccc(C)c3)cc2c1	24	-2	4	56*	-2	0
O=C(Nc1nc(-c2cc3ccccc3oc2=O)cs1)c1ccc(Br)o1	4	29*	2	.	4	23
O=C(O)c1ccc(COc2ccccc2C=C2C(=O)c3ccccc3C2=O)cc1	16	29*	0	.	3	-1
O=C(Cc1cccnc1)N[C@H]1CC[C@H](CCNS(=O)(=O)c2ccccc2Cl)O[C@H]1CO	.	.	.	-3	.	.
CCCCC(=O)NCCc1ccc(OC)cc1	7	-1	0	3	1	1
Cc1cccc(NC(=O)CCCc2ccccc2)c1	-6	-2	5	63*	11	15
O=C(CCC(=O)Nc1ccccc1)NNC(=O)CCc1ccccc1	2	1	0	1	22	-3
CS(=O)(=O)Nc1ccc2c(c1)[C@H]1C[C@H](CC(=O)NCc3ccccc3)O[C@@H](CO)[C@H]1O2	.	.	.	4	.	.
C[C@@H]1CN([C@H](C)CO)C(=O)c2cc(NC(=O)CCC(F)(F)F)ccc2O[C@@H](C)CCCCO[C@H]1CN(C)C(=O)Nc1ccc(C(F)(F)F)cc1	.	.	.	1	.	.
COc1cccc(C(=O)Nc2sc3c(c2C(=O)O)CCCC3)c1	-2	-11	5	55*	2	2
COc1cccc(CNC(=O)C[C@@H]2CC[C@@H](NC(=O)C3CC3)[C@H](CO)O2)c1	.	.	.	2	.	.
COc1ccc(/C(C)=N/NC(=O)CNC(=O)/C=C\c2ccccc2OC)c(OC)c1	2	2	-2	-8	-6	37*
O=C(NC1CCCCC1)C(=S)NCc1ccccc1	0	-1	1	50*	14	-2
Cc1nc(CCNS(=O)(=O)c2cccs2)cs1	-4	0	-1	-5	13	-15
COc1ccc2c(Cl)c(C(=O)N/N=C/c3ccncc3)sc2c1	15	-5	-3	6	0	11
CCN(C[C@@H]1[C@@H](c2ccccc2)[C@H](CO)N1C(C)=O)C(=O)c1cccc(F)c1	.	.	.	-3	.	.
C[C@@H]1CCCCO[C@@H](CN(C)C(=O)Nc2ccc3c(c2)OCO3)[C@H](C)CN([C@@H](C)CO)C(=O)c2cc(NC(=O)CCCN(C)C)ccc2O1	.	.	.	-5	.	.
CNC[C@@H]1Oc2cc(-c3ccncc3)ccc2S(=O)(=O)N([C@@H](C)CO)C[C@H]1C	.	.	.	5	.	.
SMILES	NadD block	NR3A LBD binder	SMARCA2 activ	esBAF inh	Vif inh	SKN-1 inh
O=C(c1cc(COc2ccc(F)cc2F)on1)N1C[C@H]2CC[C@H]1C2	-6	-2	7	46*	-1	-7
Cc1cc(N/N=C/c2cccc(F)c2)nc(NCc2ccccc2)n1	-6	15*	3	.	-14	7
Cc1noc(C)c1NC(=O)N(C)C[C@@H]1Oc2ccc(NC(=O)C3CC3)cc2CC(=O)N([C@H](C)CO)C[C@@H]1C	.	.	.	-4	.	.
Nc1cc(Cl)ccc1C(=O)OCC(=O)N1CCCC1	-2	0	2	29	12	28
CCOC(=O)CCc1c(C)nc2cc(-c3ccc(Cl)cc3)[nH]n2c1=O	4	-2	-2	-6	12	26
Cc1ccc(/C=N/Nc2cccc3cccnc23)c(O)c1	-5	10*	3	32	-9	21
Cc1cc(N)n2ncc(-c3cccc(Br)c3)c2n1	-8	7	4	66*	.	23
c1ccc(CSc2nc3ccccc3[nH]2)cc1	-7	-2	2	-29	-5	-4
COc1ccc(/C=N/n2cnnc2)cc1COc1ccccn1	-3	-1	0	-4	10	-19
CC1=C(C(=O)Nc2ccc(CC(=O)NCc3ccccc3C)cc2)SCCO1	1	2	2	49*	0	2
O=C(O)c1ccc(C=NNC(=O)c2cc(-c3ccc(Cl)cc3)n[nH]2)cc1	.	.	-2	.	.	.
Cc1ccc(-c2nnc(-c3ccccc3)o2)cc1Br	3	4	-1	.	25	0
C[C@H]1CN([C@@H](C)CO)C(=O)Cc2cc(NC(=O)Nc3ccc(F)cc3)ccc2O[C@@H]1CN(C)C(=O)Nc1cccc2ccccc12	.	.	.	1	.	.
COc1ccc2c(C)cc(=O)oc2c1	3	2	-3	-1	-9	3
C[C@@H]1CN([C@H](C)CO)C(=O)c2cc(-c3cccc(C(=O)N(C)C)c3)cnc2O[C@H]1CN(C)S(=O)(=O)c1cccc(F)c1	.	.	.	3	.	.
Cc1ccc(-n2c(SCC(=O)Nc3ccc4c(c3)OCO4)nnc2-c2cccs2)cc1	9	1	0	-5	76*	-13
CC(=O)Nc1cc(-c2ccc(Cl)cc2)[nH]n1	1	1	2	74*	17	3
O=C(/C=C\N1CCOCC1)c1ccc(Br)cc1	-1	-2	-1	47*	8	14
Nc1nc(N)c(Br)c(Nc2ccc(Cl)c(Cl)c2)n1	2	1	-4	31	-13	16
O=[N+]([O-])c1ccc(S(=O)(=O)Nc2ccc(-c3ccc(N4CCCC4)nn3)cc2)cc1	21	-5	-2	.	-13	18
Cc1ccc(NC(=O)c2ccccc2NS(=O)(=O)c2ccc(Cl)s2)cc1S(=O)(=O)N1CCOCC1	2	24*	-7	.	-23	13
Cc1ccc(-c2nc3ncccc3o2)cc1NC(=O)c1ccc2c(c1)OCO2	-1	4	3	-2	51*	2
Cc1cc(NC(=O)Cc2ccsc2)ccc1Br	-5	-1	-3	-2	-5	63*
C[C@H](CO)N1C[C@H](C)[C@H](CN(C)CC2CCCCC2)Oc2c(NS(=O)(=O)c3cn(C)cn3)cccc2C1=O	.	.	.	2	.	.
